Data on 40 compounds can be found in PubChem BioAssay (NCI).

This is part of a sample that, as a whole, favours compounds with a hit. Of some 83,000 tested, about 20% had one in any assay.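 Method: cells in 96-well plates; compound added at one concentration; 48 h incubation; percent growth measured; values under 10 scored active.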 The source made the active and inactive calls.

The test system of the assay is MOLT-4 leukemia. In words: NCI-60 one-dose screen, 48 h (100 = growth as untreated, 0 = no growth, -100 = all killed). The following applies: 10 µM unless noted. As to the method:
Growth inhibition of the MOLT-4 human tumor cell line is measured as a screen for anti-cancer activity. Cells are grown in 96 well plates and exposed to the test compound for 48 hours. Compounds are tested at a single concentration, which is 10^-5 M for most compounds. The reported endpoint is percent growth (GI% or GIPRCNT), where numbers from 0 - 100% represent growth inhibition, and numbers from -100% - 0 represent cell death. For example, a value of 40 represents 60% growth inhibition. A value of 0 means no net growth occurred over the course of the experiment. A value of -40 indicates 40% of cells at the beginning of the experiment died by the end of the experiment. A value of -100 means all cells are dead at the end of the experiment.
NCI-60 Human Tumor Cell Lines Screen was performed using the standard one-dose NCI protocol, which is described in more detail at https://dtp.cancer.gov/discovery_development/nci-60/default.htm.
Compounds with GIPRCNT values below 10 were considered active. Activity score was based on GIPRCNT using the following formula: […]
Score is 0 for GIPRCNT values of 100 or above, 50 for GIPRCNT values of 0, and 100 for GIPRCNT values of -100.
With `CN(C)CCCNC(=O)C(c1ccccc1)c1ccccc1`, the growth is 85.3% (inactive). On to `CCC(=O)Nc1ccccc1C#C/C=C\C#Cc1ccccc1SC`, for which the growth is 40.7% (inactive). Turning to `C=CC(=O)N[C@H](/C=C/C(=O)OCC)Cc1ccc(-c2cc(Cl)cc(Cl)c2)cc1`, the growth was 74.3% (inactive). Then `CCCCCCCCCCCCNC(=S)N/N=C/c1ccc(Cl)c(Cl)c1`, with 93.8% (inactive); and `Cc1cccc(-n2c(C)nc3ccc(NC(=O)NCCCl)cc3c2=O)c1`, with 105% (inactive); and `COc1cc(C2C=C(C)N=C3SC(C)=NN32)cc(OC)c1OC` (stereo not given), with 92.8% (inactive). With `CCC#CC[C@H]1C/C=C2/C(=O)C=C[C@@H]2C/C=C\CCCC(=O)O1`, the growth is 7.42% (active). Consider `Cn1c(=O)c2c(nc3n2CCN(CCc2ccc(OCCN4CCOCC4)cc2)C3)n(C)c1=O`, for which the growth is 98% (inactive). For `CC(Br)C(O)c1cc2c(cc1Br)OCO2` (stereo not given), the growth is 104% (inactive). Consider `NC(C(=O)O)C(O)c1ccc(OCc2ccccc2)c(OCc2ccccc2)c1` (stereo not given), for which the growth is 98.9% (inactive).

Regarding `COc1ccc(S(=O)(=O)N2CCN(c3cc4c(cc3F)c(=O)c(C(=O)O)cn4C3CC3)CC2)c(OC)c1`, the growth was 69.3% (inactive). `COC(=O)CCCCCCN=Cc1c(O)c(O)c(C(C)C)c2cc(C)c(-c3c(C)cc4c(C(C)C)c(O)c(O)c(C=NCCCCCCC(=O)OC)c4c3O)c(O)c12`: the growth is 15.8% (inactive). As for `O=c1cc(C2NCCc3c2[nH]c2ccccc32)c2c(ccc3ccccc32)o1` (stereo not given), the figure is 75.1% (inactive); as for `CCN1C(=O)/C(=c2\sc3n(c2=O)C2C(NN=3)N(CC)C(=S)N2CC)c2ccccc21` (stereo not given), 103% (inactive); as for `CCC1CCc2nc3sc(C(=O)Nc4ccccc4F)c(N)c3cc2C1` (stereo not given), 40% (inactive). On to `O=C1c2ccccc2C(=O)c2c1oc1oc3c(c(=O)c21)c(=O)n(-c1ccccc1)c1ccccc31`, for which the growth is 16.1% (inactive). `COc1cccc(-c2nc3sccn3c2-c2ccnc(NCCCNS(=O)(=O)c3ccccc3)n2)c1`: the growth was 29.4% (inactive). On to `COc1ccc(OC)c(/C=C2\Oc3cc(OCCN4CCCC4)ccc3C2=O)c1`, for which the growth is 87.5% (inactive). Take `CC[C@H](C)[C@H]1NC(=O)[C@@H](N[C@](C)(O)[C@@H](N)CC(C)C)[C@@H](C)OC(=O)[C@H](Cc2ccc(OC)cc2)N(C)C(=O)[C@@H]2CCCN2C(=O)[C@H](CC(C)C)NC(=O)[C@@H](C)C(=O)[C@H](C(C)C)OC(=O)C[C@@H]1O`: the growth is -24.8% (active). Take `COc1ncc(-c2ccc3ncnc(Nc4cccc(Cl)c4)c3c2)cc1NS(=O)(=O)C1CC1`: the growth is -0.986% (active). As for `CCCCNC(=O)NS(=O)(=O)c1ccc(N2N=C(c3ccc(C)cc3C)CC2c2ccc(OC)cc2)cc1` (stereo not given), the figure is 52.3% (inactive); as for `O=C(CNc1c(Cl)cccc1Cl)Nc1ccc(-c2nc3ccccc3s2)cc1`, 5.63% (active).

As to `Cc1sc(N=Nc2ccc(N(C)C)cc2)[n+]([O-])c1C`, the growth was 103% (inactive). Then `COc1ncc(-c2ccc3ncnc(Nc4cccc(Cl)c4)c3c2)cc1NS(=O)(=O)CCN1CCOCC1`, with 2.58% (active); and `NC(N)=NC(N)=Nc1ccccc1-c1ccccc1`, with 98.6% (inactive); and `O=C1CCCCN1CCCCC#Cc1ccccc1C#Cc1ccc([N+](=O)[O-])cc1`, with 18.7% (inactive). As to `CCN(CC)P(=O)(N(CC)CC)N(CCCSC/C=C(\C)CC/C=C(\C)CCC=C(C)C)CCCN1CCN(C)CC1`, the growth is 93.1% (inactive). As for `COc1ccc2c(c1)C(=O)/C(=C/c1ccc(O)cc1)O2`, the figure is 62.8% (inactive); as for `Cc1ccc2nc(-c3c(N)n[nH]c3CCCO)[nH]c(=O)c2c1`, 95.7% (inactive). Take `Cc1ccc2nc(SCn3nnc4ccccc4c3=O)[nH]c2c1`: the growth was 71.2% (inactive).

With `NS(=O)(=O)c1ccc(CN2C(=O)c3cccc4cccc(c34)C2=O)cc1`, the growth is 95.5% (inactive). Consider `COc1ccc(NC(=O)/N=c2\oc3c(OC)cccc3cc2-c2cc3ccccc3[nH]2)cc1`, for which the growth is 112% (inactive).

Take `COc1ccc(/C(=N/O)c2cc(OC)c(OC)c(OC)c2)c(OC)c1N`: the growth was 27.8% (inactive). For `COc1ccc(C2=CC(c3ccc(Oc4ccnc5cc(Cl)ccc45)c(OC)c3)c3c(nc(OC)[nH]c3=O)N2)cc1` (stereo not given), the growth is 7.77% (active). As to `NC(=O)c1c(NC(=O)c2ccc(OCC3CCCO3)cc2)sc2c1CCCC2` (stereo not given), the growth was 99.3% (inactive). On to `N#Cc1ncc(-c2ccc(F)c(F)c2F)c(NC2CCCCCC2)n1`, for which the growth is 68.1% (inactive).

`Cc1nn(-c2ccc(Cl)cc2)c(=O)n1CCOc1ccccc1Cl`: the growth was 97.2% (inactive). Regarding `CSc1ccccc1C#C/C=C\C#Cc1ccccc1N1CCCCC1=O`, the growth is 104% (inactive). Take `CCCCCC/C=C\CCCCCCCCOc1ccc(CCOP(=O)(O)OCC[N+](C)(C)C)cc1`: the growth was 54.1% (inactive).

Regarding `CCOC(=O)C1=C(C)NC(=O)NC1c1ccc(OCC(=O)N/N=C/c2ccc(Cl)cc2)cc1` (stereo not given), the growth is 92.3% (inactive).
